# “And” between values parts separate entries of the source, which are not always exact repeats. Identical values can stand only once. Among all 410,000 compounds or so, about 2,400 (0.59%) were called active. Cut-off read from the data, not from the text of the source: active = max activation above about 30%; inactive = the rest. The sample as a whole holds a higher share of actives than the screen did. Where a SMILES comes first, the peptide text is derived from it. Bridges are numbered along the chain shown (N, C = ends). [ ]: non-standard residue; d: D form. The star is where a group is joined. X1 = CC[C@H](C)CCCCC(=O)*; Dab = NCC[C@H](N)C(=O)O
# Target: D(3) dopamine receptor (Homo sapiens) (UniProt P35462)
# Sequence (P35462 whole entry, looked up): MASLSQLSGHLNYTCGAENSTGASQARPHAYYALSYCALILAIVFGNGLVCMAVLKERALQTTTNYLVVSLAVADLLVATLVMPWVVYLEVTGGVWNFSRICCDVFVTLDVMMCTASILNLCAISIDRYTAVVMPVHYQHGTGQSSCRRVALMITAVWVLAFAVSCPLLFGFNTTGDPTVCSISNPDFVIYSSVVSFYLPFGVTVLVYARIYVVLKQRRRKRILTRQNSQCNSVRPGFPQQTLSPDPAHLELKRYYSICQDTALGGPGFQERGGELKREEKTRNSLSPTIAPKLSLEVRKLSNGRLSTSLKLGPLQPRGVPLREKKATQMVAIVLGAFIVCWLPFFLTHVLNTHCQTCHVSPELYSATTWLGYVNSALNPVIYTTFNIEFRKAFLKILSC
# Assay: qHTS of D3 Dopamine Receptor Agonist: qHTS; note: 0% is about no effect
# Conditions: D3R DiscoveRx beta-arrestin cells, luminescence, 90 min; hits give high values
# Outline: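 Agonist-mode cell screen: cells plated at 1500/well and incubated overnight at 37 °C, then exposed to library compounds for 90 min at 37 °C. Detection reagent was added for 30–60 min at room temperature, and luminescence was read.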
row,SMILES,max activation
1,O=c1c(=O)n(Cc2c(F)cccc2Cl)ccn1Cc1ccccc1,-9.07% (inactive)
2,O=C(CSc1nc2c(c(=O)[nH]1)CN(Cc1ccc(F)cc1)CC2)Nc1ccccc1Cl,6.55% (inactive)
3,Cc1ccc(-c2nc3cccc(C)n3c2Nc2ccc3c(c2)OCCO3)cc1,-6.45% (inactive)
4,O=C(CCSCc1ccccc1F)N1CCN(c2ccc(Cl)cc2)CC1,57.2% (active)
5,COc1ccc(C(=O)NC(=S)Nc2ccccc2N2CCN(S(C)(=O)=O)CC2)cc1OC,34.6% (active)
6,Cc1ccc(Nc2ccc3cc(S(=O)(=O)N4CCCCC4)ccc3n2)cc1F,3.49% (inactive)
7,COc1ccccc1-n1c(=S)[nH]c2c(sc(=S)n2-c2ccc(C)cc2C)c1=O,37.7% (active)
8,O=C(CC1C(=O)NCCN1C(=O)c1ccc([N+](=O)[O-])cc1)Nc1cccc(Cl)c1 (centres undefined),38.6% (active)
9,CN(C)c1ccnc(Oc2ccc(F)cc2)c1C#N,2.14% (inactive)
10,CC(=O)OC[C@H]1O[C@@H](O[C@H]2[C@H](O)[C@@H](OC(=O)c3ccccc3C(=O)O)[C@H](O)O[C@@H]2COC(C)=O)[C@H](O)[C@@H](OC(=O)c2ccccc2C(=O)O)[C@@H]1O,2.74% (inactive)
11,Cc1ccc(CNC(=O)CCC(=O)N2Cc3ccccc3Oc3ncccc32)cc1,-12% (inactive)
12,COc1ccc(-c2nc3sc(CCNS(=O)(=O)c4ccc(F)c(C)c4)c(C)n3n2)cc1,6.72% (inactive)
13,COc1cc(/C=C2\Oc3ccc(C#Cc4ccc(O)cc4)cc3C2=O)cc(OC)c1,15.9% (inactive)
14,NC(=O)c1ncn([C@@H]2O[C@H](CN=C3NS(=O)(=O)c4ccccc43)[C@@H](O)[C@H]2O)n1,40.4% (active)
15,Cc1ccccc1OCC(O)CN1CCN(c2ccccn2)CC1 (centres undefined),41.3% (active)
16,CCOC(=O)c1c(NC(=O)c2cc(-c3ccc(Cl)cc3)on2)sc2c1CCCC2,-8.12% (inactive)
17,Cc1cc(C)cc(Nc2ncnc3onc(-c4ccc(F)cc4)c23)c1,9.02% (inactive)
18,COC(=O)c1ccc(NC(=O)c2cc(S(=O)(=O)N3CCC(C)CC3)cn2C)cc1,-4.24% (inactive)
19,CCCn1nc(C(=O)OCc2nc(N)nc(Nc3ccccc3C)n2)c2ccccc2c1=O,31.8% (active)
20,CCOCCc1nn2c(=O)cc(COC(=O)CNC(=O)c3ccc(C(C)(C)C)cc3)nc2s1,6.28% (inactive)
21,Cc1cc(C)c(NC(=O)Cn2c(SCC(=O)NCc3ccccc3)nc3ccccc32)c(C)c1,-11.4% (inactive)
22,Cc1oc2ncnc(N3CCCCC3)c2c1C(=O)N1CCN(c2cccc(Cl)c2)CC1,-5.06% (inactive)
23,CC(=O)O[C@]1(C(C)=O)CC[C@H]2[C@@H]3CCC4=CC(=O)CC[C@]4(C)[C@@]3(F)[C@@H](O)C[C@@]21C,9.73% (inactive)
24,Cc1ccccc1CNC(=O)c1cccc(NC(=O)c2nsc3ccccc23)c1,8.47% (inactive)
25,COc1cc(CNCc2ccc3c(c2)OCO3)c([N+](=O)[O-])cc1OC,-8.17% (inactive)
26,COc1cc(CNCCSc2nnnn2C)ccc1OCc1c(F)cccc1Cl,-12.1% (inactive)
27,CC(CCc1ccccc1)NC(=O)c1cnc(Cl)c(Cl)c1 (centres undefined),-0.183% (inactive)

row,SMILES,max activation
1,COc1cc2c(cc1OC)CC(=O)N(CCCN(C)C[C@H]1Cc3cc(OC)c(OC)cc31)CC2,-16.3% (inactive)
2,N#Cc1ccc(-c2ccc(F)cc2)nc1Sc1ccccc1,5.43% (inactive)
3,CC(C)CCNC(=O)c1cccnc1Sc1ccccc1,-0.291% (inactive)
4,COc1cccc(OC)c1OCCN1CCN(C(=O)c2ccco2)CC1,73.2% (active)
5,COc1cc(SC#N)ccc1N=Cc1c(C)[nH]n(-c2ccc(C)cc2)c1=O,37.3% (active)
6,Cc1ccc2c(=O)c(C(=O)c3ccc(F)cc3)cn(CC(=O)NC3CCCCC3)c2n1,-2.6% (inactive)
7,COC(=O)c1ccc(NC(=O)c2ccccc2NS(=O)(=O)c2ccccc2)cc1,34.2% (active)
8,CCOc1ccc(S(=O)(=O)N(CC(=O)NCCSCc2ccc(C)cc2)c2ccccc2)cc1,1.63% (inactive)
9,Cc1c(OC(C)C(=O)N[C@@H](Cc2ccccc2)C(=O)O)ccc2c3c(c(=O)oc12)CCCC3 (some centres undefined),37.1% (active)
10,CC1CCN(C(=O)COC(=O)c2cc(=O)[nH]c3ccccc23)CC1,-2.85% (inactive)
11,COc1cccc(Nc2nc3ccccc3c3nncn23)c1,10.1% (inactive)
12,COc1ccc2c(c1)c(=Cc1ccc(N(C)C)cc1)c1cc(-c3ccccc3)[n+](C)n12,1.19% (inactive)
13,CC(C(=O)O)c1ccc(C2CCCCC2)c2ccccc12 (centres undefined),4% (inactive)
14,Cc1ccc(-n2nc(CO)c(C(=O)NCCc3ccccc3)n2)cc1,1.72% (inactive)
15,Cc1nc(SCCOc2ccc(Cl)cc2)[nH]c(=O)c1Cc1ccccc1,1.02% (inactive)
16,CCCCNc1c(-c2ccc(OC)c(Sc3ccc(OC)cc3)c2)nc2ccc(Cl)cn12,44.7% (active)
17,Cc1ccc(CNC(=O)c2ccccc2CCc2ccccc2)cc1,31.4% (active)
18,C=C1CC[C@H](O)CC1=C/C=C1\CCC[C@]2(C)[C@@H]([C@H](C)/C=C/[C@H](C)C(C)C)CC[C@@H]12,14.3% (inactive)
19,O=C(CC[C@H]1O[C@@H](n2ccc(=O)[nH]c2=O)[C@H](O)[C@@H]1O)N[C@H](Cc1ccccc1)C(=O)NCc1ccco1,13.5% (inactive)
20,Cc1oc2ccc(O)c(CN3CCCCC3)c2c1C(=O)Nc1cccc(C(F)(F)F)c1,0.725% (inactive)
21,COc1c(C)cc(C(=O)C2CCCN(S(=O)(=O)c3c(C)noc3C)C2)cc1C (centres undefined),32.6% (active)
22,Cc1cccc(C)c1NC(=O)NC1=CCCN1C,0.916% (inactive)
23,CCN1CCN(CCCNC(=O)c2ccc3c(c2)sc2nc(-c4ccc(OC)cc4)cn23)CC1,-6.77% (inactive)
24,CCN1CCN(C(=O)Cn2nc(C)n3c(cc4c(OC)cccc43)c2=O)CC1,75.8% (active)
25,COc1ccc(S(=O)(=O)NCc2cccn2Cc2cccc(C)c2)cc1Cl,-14.5% (inactive)
26,Cc1cccc(CNC(=O)c2cnc3sc(N4CCCCC4)nn3c2=O)c1,6.54% (inactive)
27,CCOC(=O)c1cnc(SCC(=O)Nc2cccc(OC)c2)nc1N,6.65% (inactive)

row,SMILES,max activation
1,CC1=C(/C=C/C(C)=C/C=C/C(C)=C/C=C/C=C(C)/C=C/C=C(C)/C=C/C2=C(C)CCCC2(C)C)C(C)(C)CCC1,-12.4% (inactive)
2,C/C=C/C=N/NC(=O)c1ccncc1,-12.6% (inactive)
3,CC/C(=N\NC(=O)c1ccccc1Cl)c1ccc(Br)s1,5.71% (inactive)
4,CCc1ccccc1NC(=O)CN(C)S(=O)(=O)c1ccc2c(c1)c(=O)n(C)c(=O)n2C,-4.93% (inactive)
5,COC(=O)c1ccc(OC(=O)c2nn(C)cc2Cl)c(OC)c1,1.35% (inactive)
6,CCOC(=O)[C@H](CCc1ccccc1)N[C@@H](C)C(=O)N1CC2(C[C@H]1C(=O)O)SCCS2,-2.59% (inactive)
7,CCOC(=O)c1[nH]cnc1C(=O)Nc1ccccc1C,4.49% (inactive)
8,Cc1nn(-c2ccc(N3CCCCC3)nn2)c(C)c1CCC(=O)NCc1ccccc1F,13.4% (inactive)
9,CCCn1nc(C(=O)NNC(=O)CSCC(=O)Nc2cc(C)on2)c2ccccc2c1=O,-7.71% (inactive)
10,COc1cc2c(cc1OC)[C@@H](Cc1cc(OC)c(OC)c(OC)c1)[N+](C)(CCCOC(=O)CC/C=C/CCC(=O)OCCC[N+]1(C)CCc3cc(OC)c(OC)cc3[C@H]1Cc1cc(OC)c(OC)c(OC)c1)CC2 (some centres undefined),4.34% (inactive) and 3.72% (inactive)
11,O=C(O)CCCCC(=O)O,2.29% (inactive)
12,COc1cccc2cc(-c3nc(Cl)c4c5c(sc4n3)CC(C)CC5)c(=O)oc12 (centres undefined),8.91% (inactive)
13,CCOc1ccc(OCC)c(Nc2nc3ccccc3n3nnnc23)c1,5.21% (inactive)
14,Cc1ccccc1-n1c(SCC(=O)Nc2cccc3ccccc23)nc(O)cc1=O,0.0019% (inactive)
15,COc1cccc(CNC(=O)CCc2nc(-c3ccc(C)cc3)no2)c1,-0.491% (inactive)
16,Cc1cccc(NC(=O)Cn2c(=O)n(CCC(C)C)c(=O)c3cccnc32)c1,-14.3% (inactive)
17,Cc1ccc(OCC(=O)Nc2ccc(OCc3cc(=O)n4c(C)csc4n3)cc2)cc1C,4.15% (inactive)
18,C=CCOc1c2ccc(C(=O)N(CC)c3ccc(OC)cc3)cc2nn1C,36.4% (active)
19,CC[C@H](C)CCCCC(=O)N[C@@H](CCN)C(=O)N[C@H](C(=O)N[C@@H](CCN)C(=O)N[C@H]1CCNC(=O)[C@@H]([C@H](C)O)NC(=O)[C@H](CCN)NC(=O)[C@H](CCN)NC(=O)[C@H](CC(C)C)NC(=O)[C@@H](CC(C)C)NC(=O)[C@H](CCN)NC1=O)[C@@H](C)O (X1-[Dab]T[Dab][Dab][Dab][dL]L[Dab][Dab][dT]; lactam 4-C),-1.99% (inactive)
20,CCOC(=O)Cc1cccc(-c2cc(CCCCCCc3ccc(O[C@H]4O[C@H](COC(C)=O)[C@@H](OC(C)=O)[C@H](OC(C)=O)[C@@H]4OC(C)=O)c(-c4cccc(CC(=O)OCC)c4)c3)ccc2O[C@H]2O[C@H](COC(C)=O)[C@@H](OC(C)=O)[C@H](OC(C)=O)[C@@H]2OC(C)=O)c1,-9.52% (inactive)
21,Cc1ccc(-c2nc(COC(=O)c3c(C)noc3C)cs2)cc1,32.5% (active)
22,Cc1nnc(NC(=O)CSc2nc3c([nH]c4ccccc43)c(=O)n2-c2cccc(Cl)c2)s1,16.6% (inactive)
23,COC(=O)c1c(NC(=O)c2cc(=O)c3c(C)cc(C)cc3o2)sc2c1CCCC2,4.95% (inactive)
24,Cc1cc(/C=C2/SC(=O)N(CC(=O)N3CCCC3)C2=O)ccc1N1CCOCC1,-0.0029% (inactive)
25,COc1cc(-n2c(C)nc3cc(C(=O)NCc4ccco4)ccc32)cc(OC)c1OC,-12.8% (inactive)
